The text below walks through data of the supplement of paper PMC10849652.

What all share (assay): log2 fold change, soluble protein after heating vs DMSO (PISA); higher = thermal stabilisation; K562 cells, 10 uM, 30 min; active = over 0.2 and 3.5 SD of the protein, either way, in both replicates (recomputed)
Compound in experiment [1]: COC1=CC=C(C=C1)CN2C=CC3=C2C=C(C=C3)C(=O)NO
Put shortly:
(§1)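 Soluble protein was quantified by TMTpro 16plex LC-MS/MS after channel sums were equalised. It was obtained as the supernatant after 21,000xg for 90 min from pooled aliquots of K562 cells (2×10^6 cells/mL, 10 μM compound, 30 min) heated for 3 min across 48°C-58°C and extracted in PBS with 0.5% NP-40 at 4°C. Thermal stability values are relative to control samples and come from duplicates. They are given as log2 fold changes.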

Compound in a further experiment: CON(C)C(=O)N1N=C(c2cc(F)ccc2F)S[C@@]1(CCCN)c1ccccc1 [filanesib]
Put shortly: as §1

Compound in a further experiment: CO[C@H]1C[C@@H]2CC[C@@H](C)[C@@](O)(O2)C(=O)C(=O)N2CCCC[C@H]2C(=O)O[C@H]([C@H](C)C[C@@H]2CC[C@H](n3cnnn3)[C@H](OC)C2)CC(=O)[C@H](C)/C=C(\C)[C@@H](O)[C@@H](OC)C(=O)[C@H](C)C[C@H](C)/C=C/C=C/C=C/1C [zotarolimus]
Put shortly:
as §1

Compound in the next experiment: COc1cc(C(=O)O)ccc1NC(=O)[C@@H]1N[C@@H](CC(C)(C)C)[C@](C#N)(c2ccc(Cl)cc2F)[C@H]1c1cccc(Cl)c1F [idasanutlin]
Put shortly: as §1

Compound in the next experiment: COc1cc(Nc2ncc3c(n2)-c2ccc(Cl)cc2C(c2c(F)cccc2OC)=NC3)ccc1C(=O)O [alisertib]
Put shortly:
as §1

Compound in experiment [2]: COc1cc2nc(-c3cc(F)ccc3O)nc(N[C@@H]3CNC[C@H]3C(C)(C)O)c2cc1OC
Summed up: as §1

Compound in a further experiment: COc1cc2ncnc(Nc3ccc(F)c(Cl)c3)c2cc1OCCCN1CCOCC1 [gefitinib]
Put shortly:
as §1

Compound in experiment [3]: COc1cccc2cc(-c3nc([C@H]4CC[C@H](C(=O)O)CC4)n4ncnc(N)c34)[nH]c12
Summed up: as §1

Compound in another experiment: CS(=O)(=O)CCNCc1ccc(-c2ccc3ncnc(Nc4ccc(OCc5cccc(F)c5)c(Cl)c4)c3c2)o1 [lapatinib]
Put shortly:
as §1

Compound in a further experiment: CS(=O)(=O)N1CCN(Cc2cc3nc(-c4cccc5[nH]ncc45)nc(N4CCOCC4)c3s2)CC1 [pictilisib]
Summed up: as §1

Compound in experiment [4]: CS(=O)(=O)c1ccc(-c2cnc(N)c(C(=O)Nc3ccccc3)n2)cc1
Summed up:
as §1

Compound in a further experiment: C[C@@H](Oc1cc(-c2cnn(C3CCNCC3)c2)cnc1N)c1c(Cl)ccc(F)c1Cl [crizotinib]
Put shortly:
as §1

Compound in experiment [5]: C[C@@H]1COCCN1C2=NC(=NC(=C2)C3(CC3)S(=O)(=O)C)C4=C5C=CNC5=CC=C4
Summed up:
as §1

Compound in experiment [6]: C[C@H](C1=CC=C(C=C1)C(=O)NC2=C3C=CNC3=NC=C2)N
Summed up: as §1

Compound in another experiment: C[C@H](Nc1ncnc2nc[nH]c12)c1cc2cccc(Cl)c2c(=O)n1-c1ccccc1 [duvelisib]
Put shortly: as §1

Compound in the next experiment: Cc1cc(Nc2cc(CN3CCOCC3)c3nc(C)c(Cc4ccc(Cl)cc4F)n3n2)n[nH]1 [gandotinib]
Put shortly:
as §1

Compound in a further experiment: Cc1cc(Nc2cc(N3CCN(C)CC3)nc(Sc3ccc(NC(=O)C4CC4)cc3)n2)n[nH]1 [tozasertib]
Put shortly:
as §1

Compound in experiment [7]: Cc1cc(SCc2sc(-c3ccc(C(F)(F)F)cc3)nc2C)ccc1OCC(=O)O
Put shortly:
as §1

Compound in the next experiment: Cc1ccc(-n2nc(C(C)(C)C)cc2NC(=O)Nc2ccc(OCCN3CCOCC3)c3ccccc23)cc1 [doramapimod]
Put shortly: as §1

Compound in another experiment: Cc1ccc(C(=O)N(CCCN)[C@@H](c2nc3cc(Cl)ccc3c(=O)n2Cc2ccccc2)C(C)C)cc1 [ispinesib]
Put shortly: as §1

Targets with a hit are over-represented here; the source holds about 7,900 in all. About 0.6% of all pairs of compound and target were hits. Unmarked numbers belong to inactive results.

Sequence of UniProt Q8TAG9 (Q8TAG9 whole entry, looked up): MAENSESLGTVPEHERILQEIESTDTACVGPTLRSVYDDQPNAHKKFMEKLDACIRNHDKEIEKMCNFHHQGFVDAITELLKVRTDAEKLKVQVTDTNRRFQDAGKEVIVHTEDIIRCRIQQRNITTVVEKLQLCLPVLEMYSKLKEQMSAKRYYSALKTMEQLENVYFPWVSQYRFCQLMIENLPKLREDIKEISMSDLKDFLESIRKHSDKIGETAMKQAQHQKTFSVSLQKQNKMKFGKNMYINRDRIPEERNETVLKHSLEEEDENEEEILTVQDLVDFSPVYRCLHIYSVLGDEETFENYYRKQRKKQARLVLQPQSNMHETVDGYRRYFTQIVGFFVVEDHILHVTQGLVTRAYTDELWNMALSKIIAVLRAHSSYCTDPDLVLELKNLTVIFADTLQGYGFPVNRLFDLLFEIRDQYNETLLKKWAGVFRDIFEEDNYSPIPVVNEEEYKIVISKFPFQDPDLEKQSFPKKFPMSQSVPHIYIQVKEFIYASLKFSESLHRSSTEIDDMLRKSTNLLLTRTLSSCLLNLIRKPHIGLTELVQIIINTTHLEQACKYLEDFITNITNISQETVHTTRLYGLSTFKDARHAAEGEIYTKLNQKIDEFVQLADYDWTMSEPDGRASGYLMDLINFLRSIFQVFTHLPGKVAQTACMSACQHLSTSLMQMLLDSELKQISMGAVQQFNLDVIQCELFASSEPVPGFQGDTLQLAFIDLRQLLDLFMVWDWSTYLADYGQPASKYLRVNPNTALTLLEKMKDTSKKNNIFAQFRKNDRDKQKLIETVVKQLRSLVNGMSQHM
Sequence of UniProt Q2TBE0 (Q2TBE0 whole entry, looked up): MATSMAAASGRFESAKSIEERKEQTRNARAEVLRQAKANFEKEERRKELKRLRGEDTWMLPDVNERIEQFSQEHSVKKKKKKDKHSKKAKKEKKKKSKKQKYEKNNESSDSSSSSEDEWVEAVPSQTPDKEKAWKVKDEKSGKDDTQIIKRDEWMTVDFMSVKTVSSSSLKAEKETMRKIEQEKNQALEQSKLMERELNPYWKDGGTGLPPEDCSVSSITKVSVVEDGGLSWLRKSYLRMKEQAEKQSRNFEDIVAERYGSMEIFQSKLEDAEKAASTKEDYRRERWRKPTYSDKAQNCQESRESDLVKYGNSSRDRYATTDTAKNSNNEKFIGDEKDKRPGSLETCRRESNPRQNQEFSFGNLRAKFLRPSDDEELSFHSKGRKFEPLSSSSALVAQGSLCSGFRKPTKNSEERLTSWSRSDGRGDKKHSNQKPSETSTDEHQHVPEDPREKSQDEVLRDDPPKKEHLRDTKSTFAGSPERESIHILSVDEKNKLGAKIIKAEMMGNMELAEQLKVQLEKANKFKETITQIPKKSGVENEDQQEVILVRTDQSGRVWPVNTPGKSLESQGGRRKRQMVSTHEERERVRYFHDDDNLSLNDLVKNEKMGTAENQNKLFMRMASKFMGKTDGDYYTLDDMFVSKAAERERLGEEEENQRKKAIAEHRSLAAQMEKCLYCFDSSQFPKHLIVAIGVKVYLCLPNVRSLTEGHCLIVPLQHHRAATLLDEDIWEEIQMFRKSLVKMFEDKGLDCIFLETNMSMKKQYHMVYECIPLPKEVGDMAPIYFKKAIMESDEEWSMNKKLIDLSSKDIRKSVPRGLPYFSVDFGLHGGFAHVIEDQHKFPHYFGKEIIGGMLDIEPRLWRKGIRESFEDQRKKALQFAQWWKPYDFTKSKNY
Sequence of UniProt A1L3X0 (A1L3X0 whole entry, looked up): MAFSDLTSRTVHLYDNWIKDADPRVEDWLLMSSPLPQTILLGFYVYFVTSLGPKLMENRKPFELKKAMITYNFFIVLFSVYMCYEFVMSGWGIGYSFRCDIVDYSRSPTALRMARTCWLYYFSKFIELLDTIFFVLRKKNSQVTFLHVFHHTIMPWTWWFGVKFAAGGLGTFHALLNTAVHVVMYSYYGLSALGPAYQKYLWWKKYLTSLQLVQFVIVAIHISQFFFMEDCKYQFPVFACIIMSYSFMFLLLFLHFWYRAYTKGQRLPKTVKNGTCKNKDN
Sequence of UniProt P98173 (P98173 whole entry, looked up): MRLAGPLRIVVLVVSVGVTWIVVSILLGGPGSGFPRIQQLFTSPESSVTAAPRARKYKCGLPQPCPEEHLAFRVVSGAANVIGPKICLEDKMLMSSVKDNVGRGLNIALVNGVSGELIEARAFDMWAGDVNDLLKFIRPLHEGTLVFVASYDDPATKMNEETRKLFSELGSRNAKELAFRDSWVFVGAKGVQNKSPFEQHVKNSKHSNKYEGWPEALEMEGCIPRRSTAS

On to FAM3A (UniProt P98173), for which the log2 fold change in experiment [1] was -0.057; in the experiment with filanesib, -0.022; in the experiment with zotarolimus, 0.005; with idasanutlin it was 0.007; in the experiment with alisertib, 0.044; in experiment [2], -0.021. Also, the log2 fold change with gefitinib is 0.04; in experiment [3], 0.066; with lapatinib, 0.067; with pictilisib it was 0.055; in experiment [4], 0.01; with crizotinib, -0.071. Besides, the log2 fold change was 0.07 in [5]; 0.01 in experiment [6]; 0.006 with duvelisib; 0.014 with gandotinib; -0.025 in the experiment with tozasertib; -0.075 in experiment [7]. The values for the log2 fold change in the experiment with doramapimod and with ispinesib were 0.009 and -0.065, respectively.
For the target CWF19L2 (UniProt Q2TBE0), the log2 fold change is 0.003 in experiment [1]; 0.225 with filanesib; -0.025 with zotarolimus; 0.124 with idasanutlin; 0.062 in experiment [2]; -0.08 with lapatinib. Moreover, the log2 fold change with pictilisib was -0.309; in experiment [4] it was -0.024; with crizotinib it was -0.034; in [6], 0.027; in the experiment with duvelisib it was -0.1; with gandotinib it was 0.777 (active). Moreover, the log2 fold change in the experiment with tozasertib is -0.016; in experiment [7], -0.001; with doramapimod, -0.021; with ispinesib, -0.115.
On to EXOC6 (UniProt Q8TAG9), for which the log2 fold change in experiment [1] is -0.021; with filanesib it was 0.017; with zotarolimus, 0.151; with idasanutlin it was -0.058; in the experiment with alisertib, -0.013; in experiment [2], 0.119. Further, the log2 fold change with gefitinib is -0.037; in experiment [3], -0.101; in the experiment with lapatinib, -0.052; with pictilisib, -0.003; in [4], 0.001; with crizotinib, -0.206. In addition, the log2 fold change in [5] was -0.038; in experiment [6], 0.033; in the experiment with duvelisib it was -0.095; in the experiment with gandotinib, -0.098; with tozasertib it was 0.037; in experiment [7], 0.1. The log2 fold change is 0.02 with doramapimod and -0.363 (active) in the experiment with ispinesib.
As to DCP2 (UniProt Q8IU60), the log2 fold change is -0.085 in experiment [1]; 0.121 with filanesib; -0.037 with zotarolimus; 0.167 with idasanutlin; 0.075 in experiment [2]; -0.042 with lapatinib. In addition, the log2 fold change in experiment [4] is -0.211; with crizotinib, 0.779 (active); in experiment [5] it was 0.119; in experiment [6] it was 0.009; with duvelisib, -0.049; with tozasertib it was 0.219. In addition, the log2 fold change was 0.095 in experiment [7], 0.147 in the experiment with doramapimod and -0.045 with ispinesib.
As to ELOVL7 (UniProt A1L3X0), the log2 fold change was 0.012 with zotarolimus; -0.118 with idasanutlin; 0.088 in [5]; 0.037 in experiment [6]; -0.016 in the experiment with duvelisib; -0.018 in the experiment with tozasertib. Besides, in [7], the log2 fold change was 0.025.
Turning to FADS1 (UniProt F5GYH4), the log2 fold change is -0.373 in experiment [1], -0.079 in the experiment with crizotinib, -0.262 in the experiment with tozasertib and 0.106 with doramapimod.
